Source: PubChem BioAssay (several laboratories)
An excerpt weighted towards active compounds, which were near 5.4% of everything screened.
Mdm2 MdmX PPI = inhibitors of human Mdm2-MdmX association, primary screen, cell-based, luminescence, split luciferase, SaOS-2, uHTS; SaOS-2 split-luciferase Mdm2/MdmX complementation; inhibition, % at 8 µM; 3% of 330,000 active; Protein Mdm4 (Homo sapiens) + E3 ubiquitin-protein ligase Mdm2 (Homo sapiens), …;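 active means inhibition of at least 50% at 8 µM in the primary screen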
MPTP block = mitochondrial permeability transition pore inhibitors, primary screen, biochemical, isolated mouse mitochondria, absorbance | 1.4% of 360,000 active | AID 602449, 2012 | inhibition, % at 10 µM | Ca2+ swelling absorbance, 30 min;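 active means inhibition of 50% or more, scaled per plate between neutral and stimulator controls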
SKKanGAS inh = S. pyogenes SKKanGAS growth inhibitors in kanamycin, primary screen, streptokinase expression inhibitor project, SKKanGAS strain, BacTiter-Glo luminescence | 6 h | inhibition, % at 7.5 µM | 1.3% of 300,000 active | AID 1662, 2009;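 active means mean replicate score, as percent of positive control median, at least 50; inconclusive means mean below 50 but one replicate at or above 50; inactive means mean and every replicate below 50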;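 further: strain carries kanamycin resistance gene driven by streptokinase promoter and grows in 40 µg/ml kanamycin; loss of luminescence reflects streptokinase promoter inhibition or plain growth inhibition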
CSC inhib = cancer stem cell viability inhibitors, primary screen, luminescence. inhibition, % at 7.5 µM. AID 2717, 2010. 1.1% of 300,000 active. cancer stem cell-like cells viability; in the data active means inhibition above about 75%; inconclusive means no clear call, values can overlap the other calls; tested in HMLE shEcad cells
Beta apoptosis = inhibitors of cytokine-induced beta cell apoptosis, primary screen, luminescence; 0.8% of 300,000 active; AID 435005, 2010; protection from apoptosis, % (no concentration beside the values); INS-1E cytokine-induced death, ATP luminescence, 48 h; percent of positive-control rescue, neutral wells zero;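 active means Every replicate reaches about 75%, or at least half do and their mean reaches it too, limit read from the data; inconclusive means At least half of replicates reach the limit but their mean does not; inactive means Under half of replicates reach the limit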;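 further: higher means more ATP so stronger rescue from cytokine killing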
Calb FLC = C. albicans growth inhibition with fluconazole, primary screen, CaCi-2 strain, Alamar Blue fluorescence. C. albicans CaCi-2 (fluconazole-resistant clinical isolate) + fluconazole, 48 h. growth inhibition, % (no concentration beside the values). 0.57% of 300,000 active. AID 1979, 2009;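 active means growth inhibition above about 58% in most replicates, limit read from the data, passing the limit was not always enough; inconclusive means exactly half the replicates above a set limit; inactive means most replicates below a set limit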;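 further: all wells also contain fluconazole at 8 µg/ml as a sub-toxic cotreatment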
MPTP counter = fluorescence retest of MPTP screen hits in isolated mitochondria, single concentration; membrane potential, Rhodamine 123 fluorescence; inhibition, % at 10 µM; shares compounds with MPTP block; AID 624504, 2012; 78% of 5,000 active; in the data active means inhibition above about 22%
MPTP abs DR = mitochondrial permeability transition pore inhibitors, dose response, biochemical, absorbance, uHTS hits; shares compounds with MPTP block; 58% of 780 active; AID 651561, 2012; isolated mitochondria swelling; IC50, µM; in the data active means IC50 below about 20 µM
MPTP counter DR = fluorescent counter-screen in isolated mitochondria, dose response, counter-screen for MPTP inhibitor project, biochemical, fluorescence, uHTS hits. isolated mitochondria counterscreen, fluorescence read-out. shares compounds with MPTP block. IC50, µM. AID 651564, 2012. 49% of 780 active; in the data active means IC50 below about 80 µM
A number is an active result; - = inactive; ? = inconclusive; . = no result given.

SMILES	Mdm2 MdmX PPI	MPTP block	SKKanGAS inh	CSC inhib	Beta apoptosis	Calb FLC	MPTP counter	others
COc1cc(NC(=S)Nc2ccc(OC(F)F)cc2)cc(OC)c1	-	80	-	-	-	-	76
COCCCn1nnnc1SCC(=O)Nc1nc(C)c(C)s1	-	-	-	-	-	-	.
Cc1ccc(Oc2ccc(C(=O)NCc3ccncc3)cc2)cc1	.	88	-	.	.	-	75
CCOC(=O)c1c(NC(=O)CSc2nc3ccccc3s2)sc(C(C)=O)c1C	-	86	-	-	-	-	50
Fc1ccccc1-c1csc(=Nc2cccnc2)n1CCCn1ccnc1	-	-	-	-	.	-	.
Oc1ccc(Br)cc1-c1cc(-c2ccccc2F)[nH]n1	-	63	-	-	-	-	58
CC(Cl)=CCn1c(NCCc2ccccc2)nc2c1c(=O)n(C)c(=O)n2C	.	71	.	.	.	.	76
c1ccc(CCNc2ccnc3cc4ccccc4cc23)cc1	.	101	-	.	.	-	106
CCOC(=O)N1CCc2c(sc3nc4n(c(=O)c23)N=C(c2ccc(OC)cc2)CS4)C1	-	-	-	-	.	-	.
O=C(NNC1=Nc2cccc3cccc1c23)c1ccc(Br)cc1	.	83	114	-	-	-	67
CC(C)n1nnc(-c2ccc(OCc3ccccc3F)cc2)n1	-	-	-	-	-	-	.
COc1ccc(C(=O)CC(=O)c2ccc(OC)cc2)cc1	-	-	-	-	-	-	.
CN1CCCN(C(c2ccccc2)c2ccc(Cl)cc2)CC1 (configuration not stated)	-	99	-	.	.	.	-
CCOC(=O)C1(Cc2cccc(OC)c2)CCN(Cc2ccc(C)s2)CC1	-	97	-	-	-	-	85
O=C(Nc1ccc(C(=O)OC[C@@H]2CCCN3CCCC[C@H]23)cc1)c1cccc(Br)c1	-	70	-	-	-	-	-	MPTP abs DR=14;MPTP counter DR=47
COc1cc(C(=O)Oc2ccccc2/C=N/NC(=O)c2ccc(Cl)cc2)cc(OC)c1OC	-	-	-	-	.	-	.
Cc1ccc(Sc2ccc([N+](=O)[O-])cc2[N+](=O)[O-])nc1	-	-	-	-	-	-	.
Cc1ccc(NC(=O)c2cc(S(=O)(=O)NCC3CCCO3)ccc2F)cc1 (configuration not stated)	.	-	.	.	.	.	.
Cc1ccc(CN2CCSc3ccc(C(=O)N4CCN(c5ncccn5)CC4)cc32)cc1	-	66	-	-	-	-	95
CC(=O)c1c(C)[nH]c(C(=O)COC(=O)c2ccc(C)s2)c1C	-	-	.	-	-	.	.
CC1CCCCN1CCNC(=O)C1CCN(S(=O)(=O)c2cccc3nsnc23)CC1 (configuration not stated)	-	-	-	-	-	-	.
CC(=O)c1ccc(NC(=O)c2onc(C)c2Cl)cc1	-	-	-	-	.	-	.
CCN1CCN(C(=S)Nc2ccc3nc(N4CCN(CC)CC4)cc(C)c3c2)CC1	-	-	-	-	-	-	.
O=C(Nc1cccnc1Cl)c1cc(-c2cccc(O)c2)on1	-	81	-	-	-	-	-	MPTP abs DR=-;MPTP counter DR=-
Cc1cc(N/N=C/c2ccc(N(C)C)cc2)nc(NCc2ccccc2)n1	-	60	-	-	-	-	56
SMILES	Mdm2 MdmX PPI	MPTP block	SKKanGAS inh	CSC inhib	Beta apoptosis	Calb FLC	MPTP counter	others
CC(=O)Nc1ccc(S(=O)(=O)Oc2ccc(N3C(=O)C4CCCCC4C3=O)cc2)cc1 (configuration not stated)	-	83	-	-	-	-	52
CC(C)Cc1ccc(C(C)C(=O)Nc2ccccc2O)cc1 (configuration not stated)	-	90	-	-	-	-	95
COc1ccc(N2CCC(CNC(=O)Nc3ccc(Cl)cc3)C2)cc1 (configuration not stated)	-	91	-	-	-	-	75
COc1ccc(CNC[C@H]2O[C@@H](n3cnc4c(N)ncnc43)[C@H](O)[C@@H]2O)cc1OC	-	-	.	-	-	.	.
CC(=O)c1c(C)[nH]c(C(=O)Nc2cccc(C(F)(F)F)c2)c1C	-	70	-	-	-	-	86
Cc1cc(=O)[nH]c2cc(O)ccc12	-	-	-	-	-	-	.
CCCOc1ccc(-c2cc3onc(-c4ccccc4)c3c(=O)n2C)cc1	-	-	.	-	-	.	.
O=C(CSc1ccccc1)Nc1ccc(Cl)c(S(=O)(=O)N2CCOCC2)c1	-	-	.	-	-	.	.
N#CC1=C(SCC(=O)NC2CC2)NC(=O)C(C#N)C12CCCCC2 (configuration not stated)	-	-	-	-	-	-	.
COc1ccc(C(=O)NC(=S)NNC(=O)c2ccncc2)cc1Br	-	-	.	.	-	.	.
NC(=O)c1c(NC(=O)c2ccccc2C(=O)O)sc2c1CCCC2	-	-	-	-	-	-	.
CC(=O)c1cc(CC=C(C)C)c(O)c(CC=C(C)C)c1O	-	-	-	-	-	-	.
CCn1c(O)c(/C=C2\C=Nc3ccccc32)sc1=Nc1ccccc1	-	53	-	-	-	-	59
O=C(CSC1=NCCS1)Nc1ccc2ccccc2c1	-	-	-	-	-	-	.
O=C(Nc1cccc(C(F)(F)F)c1)n1cc(-c2ccccn2)c(N2CCOCC2)n1	-	86	-	-	-	-	96
COc1ccc(/C=C/C(=O)Nc2cc(C)nn2-c2nc3ccccc3n2Cc2cccc([N+](=O)[O-])c2)cc1	-	-	-	-	-	-	.
Nc1nnc(CC(=O)N/N=C/c2cc([N+](=O)[O-])cc(Br)c2O)s1	-	53	.	-	-	.	-
CC(C)C(=O)N1CCC(CN=CC2=C(O)CC(C)(C)CC2=O)CC1	-	69	-	-	-	-	113
CC(=O)c1cnc(SCc2ccc(Cl)cc2)nc1C	-	-	-	-	.	-	.
COc1cccc(COCC(O)CN2CCC(C(N)=O)CC2)c1 (configuration not stated)	-	-	-	-	.	-	.
CN(/C=C/c1c([N+](=O)[O-])c(=O)n(C)c(=O)n1C)c1ccccc1	-	-	-	-	-	-	.
FC(F)Oc1ccc(NC(=S)NCC2COc3ccccc3O2)cc1 (configuration not stated)	-	85	-	-	-	-	98
